Measured values reported in PubChem BioAssay (EPA / NIEHS).
Active and inactive are the calls of the source. How the source made its calls: active means hit-call score of the fitted dose curve at least 0.9, where 1 is the maximum; inactive means score below 0.9.

Columns and labels:
Conditions in all cases: mRNA level, 48 h; actives raise or lower the signal
[1] = read-out: Apolipoprotein A-V (APOA5) gene, APOA5 (gene 116519); test: LTEA_HepaRG_APOA5: Life Technologies and Expression Analysis (LTEA) Assay for Apolipoprotein A-V (APOA5) gene using HepaRG (AID 2283474)
In short: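 Human liver HepaRG cells are treated 48 h with test chemicals (100 uM top, half-log dilutions, 0.5% DMSO). APOA5 mRNA induction or loss is measured by qRT-PCR relative to vehicle.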

[2] = read-out: Bcl-2 (BID) gene, BID (gene 637); test: LTEA_HepaRG_BID: Life Technologies and Expression Analysis (LTEA) Assay for Bcl-2 (BID) gene using HepaRG (AID 2283476)
In short: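 HepaRG, 48 h exposure, 8-pt half-log series, top 100 uM, 0.5% DMSO vehicle, duplicates. Readout: BID mRNA by TaqMan qRT-PCR; housekeeping-normalized; bidirectional curve fit vs DMSO baseline.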

[3] = read-out: Cytochrome P450 (CYP24A1), CYP24A1 (gene 1591); test: LTEA_HepaRG_CYP24A1: Life Technologies and Expression Analysis (LTEA) Assay for Cytochrome P450 (CYP24A1) using HepaRG (AID 2283478)
In short: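 Human liver HepaRG cultures receive each chemical for 48 h across an eight-point half-log series topping at 100 uM in 0.5% DMSO. Induction or suppression of CYP24A1 mRNA is scored relative to vehicle after housekeeping-gene normalization.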

[4] = read-out: Cytochrome P450 (CYP1A2), CYP1A2 (gene 1544); test: LTEA_HepaRG_CYP1A2: Life Technologies and Expression Analysis (LTEA) Assay for Cytochrome P450 (CYP1A2) using HepaRG (AID 2283479)
In short: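 Assesses CYP1A2 mRNA in human HepaRG liver cells after 48 h chemical exposure at up to 100 uM. Values come from qRT-PCR with bidirectional curve fitting relative to DMSO.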

[5] = read-out: cysteine-aspartic acid protease (CASP8), CASP8 (gene 841); test: LTEA_HepaRG_CASP8: Life Technologies and Expression Analysis (LTEA) Assay for cysteine-aspartic acid protease (CASP8) using HepaRG (AID 2283480)
In short: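 CASP8 transcript measured by TaqMan qRT-PCR with ACTB/GAPDH/POLR2A normalization, after 48 h chemical exposure of HepaRG cells in serum-free induction medium. Eight concentrations, top 100 uM, half-log steps, 0.5% DMSO vehicle; fits in both directions versus DMSO.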

[6] = read-out: Cytochrome P450 (CYP2B6), CYP2B6 (gene 1555); test: LTEA_HepaRG_CYP2B6: Life Technologies and Expression Analysis (LTEA) Assay for Cytochrome P450 (CYP2B6) using HepaRG (AID 2283481)
In short: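 Using 48 h treatment of HepaRG cells in serum-free induction medium, concentrations spanned half-log steps from 100 uM in 0.5% DMSO vehicle. CYP2B6 mRNA induction or loss is scored by qRT-PCR against DMSO.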

[7] = read-out: Cytochrome P450 2C19 (Homo sapiens) (UniProt P33261); test: LTEA_HepaRG_CYP2C19: Life Technologies and Expression Analysis (LTEA) Assay for CYP2C19 using HepaRG (AID 2283482)
In short: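 Human HepaRG liver cells received test chemicals for 48 h (highest 100 uM, half-log dilutions in 0.5% DMSO). CYP2C19 mRNA induction or loss is read by multiplexed qRT-PCR and fitted in both directions versus vehicle.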

CYP2C8 (gene 1558) = test: LTEA_HepaRG_CYP2C8: Life Technologies and Expression Analysis (LTEA) Assay for CYP2C8 using HepaRG (AID 2283483)
In short: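 CYP2C8 expression measured by TaqMan qRT-PCR and normalized to three housekeeping genes. HepaRG cultures were treated for 48 h with an eight-point half-log series topping at 100 uM, vehicle 0.5% DMSO, duplicates; fitted both directions against DMSO.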

Measured: AC50

Cytochrome P450 2C19 (Homo sapiens), sequence (P33261 whole entry, looked up): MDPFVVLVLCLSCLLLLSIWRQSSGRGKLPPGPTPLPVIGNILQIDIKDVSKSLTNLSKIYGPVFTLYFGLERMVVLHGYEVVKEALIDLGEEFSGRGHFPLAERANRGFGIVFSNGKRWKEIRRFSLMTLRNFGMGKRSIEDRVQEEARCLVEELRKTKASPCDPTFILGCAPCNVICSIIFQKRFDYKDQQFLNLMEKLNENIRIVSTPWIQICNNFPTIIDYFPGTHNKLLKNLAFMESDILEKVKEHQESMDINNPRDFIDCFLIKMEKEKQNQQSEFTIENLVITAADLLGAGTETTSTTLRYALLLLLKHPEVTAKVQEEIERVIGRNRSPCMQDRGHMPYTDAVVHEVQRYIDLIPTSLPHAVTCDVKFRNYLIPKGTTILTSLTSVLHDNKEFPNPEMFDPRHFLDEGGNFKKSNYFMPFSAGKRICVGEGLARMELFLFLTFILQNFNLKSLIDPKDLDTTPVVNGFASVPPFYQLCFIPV

CC1=C(C(=O)Nc2ccccc2)SCCO1
active: [1] 50 µM | [4] 50 µM | [6] 45 µM
inactive: [2] | [3] | [5] | [7] | CYP2C8 (gene 1558)

C#CCOS(=O)OC1CCCCC1Oc1ccc(C(C)(C)C)cc1 (centres undefined)
active: [2] 11.4 µM | [5] 31.3 µM | [6] 26.6 µM | [7] 26.3 µM | CYP2C8 (gene 1558) 29.9 µM
inactive: [1] | [3] | [4]

COP(N)(=O)SC (centres undefined)
inactive: [1] | [2] | [3] | [4] | [5] | [6] | [7] | CYP2C8 (gene 1558)

O=C(O)COc1nc(Cl)c(Cl)cc1Cl
inactive: [1] | [2] | [3] | [4] | [5] | CYP2C8 (gene 1558)
active: [6] 51 µM | [7] 51 µM

COC(=O)C=C(C)OP(=O)(OC)OC
inactive: [2] | [3] | [4] | [5] | [6] | [7] | CYP2C8 (gene 1558)

CCCCNC(=O)n1c(NC(=O)OC)nc2ccccc21
inactive: [1] | [2] | [3] | [5] | [6] | [7] | CYP2C8 (gene 1558)
active: [4] 20.7 µM

CCCCOC(=O)c1ccccc1C(=O)OCCCC
inactive: [1] | [2] | [3] | [4] | [5] | [6] | [7] | CYP2C8 (gene 1558)

COC(=O)C(C)Oc1ccc(Oc2ccc(Cl)cc2Cl)cc1 (centres undefined)
inactive: [1] | [2] | [3] | [4] | [5] | [6] | CYP2C8 (gene 1558)
active: [7] 29.4 µM

CCOc1cc(Oc2ccc(C(F)(F)F)cc2Cl)ccc1[N+](=O)[O-]
active: [1] 30.8 µM | [4] 5.27 µM | [6] 34.4 µM | [7] 69.3 µM | CYP2C8 (gene 1558) 74.2 µM
inactive: [2] | [3] | [5]

Oc1ccccc1-c1ccccc1
inactive: [1] | [2] | [3] | [4] | [5] | [6] | [7] | CYP2C8 (gene 1558)

CCCCNC(=O)OCC#CI
inactive: [1] | [2] | [3] | [5]
active: [4] 31.1 µM | [6] 30.6 µM | [7] 50 µM | CYP2C8 (gene 1558) 50 µM

CC1COC(Cn2cncn2)(c2ccc(Oc3ccc(Cl)cc3)cc2Cl)O1 (centres undefined)
active: [1] 12.8 µM | [2] 12 µM | [3] 50 µM | [6] 9.66 µM | [7] 27.1 µM | CYP2C8 (gene 1558) 9.46 µM
inactive: [4] | [5]

COc1ccc(C(c2ccc(OC)cc2)C(Cl)(Cl)Cl)cc1
inactive: [2] | [3] | [4] | [5] | CYP2C8 (gene 1558)
active: [1] 70.9 µM | [6] 12.4 µM | [7] 12.7 µM

CC(C)(C)c1ccc(CSc2cnn(C(C)(C)C)c(=O)c2Cl)cc1
inactive: [2] | [3]
active: [1] 12 µM | [4] 2.36 µM | [5] 12.8 µM | [6] 1.54 µM | [7] 28 µM | CYP2C8 (gene 1558) 22.5 µM

CCc1nn(C)c(C(=O)NCc2ccc(C(C)(C)C)cc2)c1Cl
inactive: [3]
active: [1] 0.5 µM | [2] 50 µM | [4] 0.866 µM | [5] 35.8 µM | [6] 0.346 µM | [7] 20.7 µM | CYP2C8 (gene 1558) 0.414 µM
